# Source: PubChem BioAssay (EPA / NIEHS)
# Activity calls are given as the source filed them. The calls were made as follows: active = hit-call score of the fitted dose curve at least 0.9, where 1 is the maximum; inactive = score below 0.9.
# Read-out: Tumor necrosis factor (Homo sapiens) (UniProt P01375)
# Experiment: BSK_LPS_TNFa: BioMAP Diversity Plus: LPS Assay for Tumour Necrosis Factor alpha (TNFa) Biomarker Activity (AID 2283085);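 as to AC50: TNFa protein level quantified by ELISA in the co-culture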
# Conditions: primary human HUVEC with PBMC; actives raise or lower the signal
# Method in brief: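 Cells (umbilical vein endothelium plus peripheral blood mononuclear cells) were dosed with chemical, incubated 24 h, then TNFa was quantified by ELISA; values derive from bidirectional fitting with DMSO as baseline.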
# Sequence of Tumor necrosis factor (Homo sapiens) (P01375 whole entry, looked up): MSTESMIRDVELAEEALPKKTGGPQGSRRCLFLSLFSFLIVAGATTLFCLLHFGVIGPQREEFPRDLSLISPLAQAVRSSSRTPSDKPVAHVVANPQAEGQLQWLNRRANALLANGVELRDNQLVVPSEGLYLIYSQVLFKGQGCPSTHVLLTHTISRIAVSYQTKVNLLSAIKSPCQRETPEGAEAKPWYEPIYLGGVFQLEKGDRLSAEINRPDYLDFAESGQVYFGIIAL
Compound,outcome,AC50
N#CC(Br)Br,inactive,
OCCOCCO,inactive,
O=C(N[C@H](c1ccccc1)[C@@H]1CN2CCC1CC2)c1c(Cl)ccc(C(F)(F)F)c1Cl,inactive,
COP(=S)(OC)SCN1C(=O)c2ccccc2C1=O,inactive,
C=CCc1ccc2c(c1)OCO2,inactive,
O=C(Nc1ccccc1)c1ccccc1I,inactive,
c1ccc(N=Nc2ccccc2)cc1,inactive,
C1=Cc2cccc3cccc1c23,inactive,
CS(=O)(=O)NC(=O)c1cc(Oc2ccc(C(F)(F)F)cc2Cl)ccc1[N+](=O)[O-],inactive,
Oc1ccccc1Cl,inactive,
CO[C@@H]1[C@H](OC(=O)NC(=O)CCl)CC[C@]2(CO2)[C@H]1[C@@]1(C)O[C@@H]1CC=C(C)C,,10 µM (active)
CC(C)(C)OOC(=O)c1ccccc1,inactive,
[As]#[In],inactive,
Nc1ccc(N=Nc2ccccc2)cc1,,6.01 µM (active)
c1ccc2c(c1)-c1cccc3cccc-2c13,,4.36 µM (active)
CC(C)(OOC(C)(C)c1ccccc1)c1ccccc1,,31.7 µM (active)
ClC1=C(Cl)[C@]2(Cl)[C@H]3[C@H]([C@@H]4C=C[C@H]3C4)[C@@]1(Cl)C2(Cl)Cl,,31.5 µM (active)
O=[N+]([O-])c1ccc(Oc2ccc(Cl)cc2Cl)cc1,inactive,
CCC[CH2][Sn]([Cl])([CH2]CCC)[CH2]CCC,,0.248 µM (active)
CN(C)c1ccccc1,inactive,
COC(=O)c1ccccc1N,inactive,
CN(C)c1ccc(C(=O)c2ccc(N(C)C)cc2)cc1,inactive,
Cc1cc(N=Nc2ccccc2C)ccc1N,inactive,
C[N+](C)(C)CC1CO1 (centres undefined),inactive,
O=Cc1ccco1,inactive,
CCC(C)c1ccc(O)cc1 (centres undefined),inactive,
[O-][Cl+]O,inactive,
O=C(O)C1C2CCC(O2)C1C(=O)O (centres undefined),,6.16 µM (active)

# Read-out: Vascular cell adhesion molecule 1 (VCAM1), VCAM1 (gene 7412)
# Experiment: BSK_LPS_VCAM1: BioMAP Diversity Plus: LPS Assay for Vascular cell adhesion molecule 1 (VCAM1) Biomarker Activity (AID 2283086)
# Conditions: primary human HUVEC with PBMC; actives raise or lower the signal
# Method in brief: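 Cells are dosed in an LPS-stimulated endothelial/mononuclear co-culture and, after 24 h, VCAM-1 is quantified by ELISA. Activity in either direction is fitted relative to the DMSO negative control.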
Compound,outcome,AC50
N#CC(Br)Br,inactive,
OCCOCCO,inactive,
O=C(N[C@H](c1ccccc1)[C@@H]1CN2CCC1CC2)c1c(Cl)ccc(C(F)(F)F)c1Cl,,17.7 µM (active)
COP(=S)(OC)SCN1C(=O)c2ccccc2C1=O,inactive,
C=CCc1ccc2c(c1)OCO2,inactive,
O=C(Nc1ccccc1)c1ccccc1I,inactive,
c1ccc(N=Nc2ccccc2)cc1,inactive,
C1=Cc2cccc3cccc1c23,inactive,
CS(=O)(=O)NC(=O)c1cc(Oc2ccc(C(F)(F)F)cc2Cl)ccc1[N+](=O)[O-],inactive,
Oc1ccccc1Cl,inactive,
CO[C@@H]1[C@H](OC(=O)NC(=O)CCl)CC[C@]2(CO2)[C@H]1[C@@]1(C)O[C@@H]1CC=C(C)C,,7.31 µM (active)
CC(C)(C)OOC(=O)c1ccccc1,inactive,
[As]#[In],inactive,
Nc1ccc(N=Nc2ccccc2)cc1,,14.2 µM (active)
c1ccc2c(c1)-c1cccc3cccc-2c13,inactive,
CC(C)(OOC(C)(C)c1ccccc1)c1ccccc1,,30.7 µM (active)
ClC1=C(Cl)[C@]2(Cl)[C@H]3[C@H]([C@@H]4C=C[C@H]3C4)[C@@]1(Cl)C2(Cl)Cl,,29.8 µM (active)
O=[N+]([O-])c1ccc(Oc2ccc(Cl)cc2Cl)cc1,inactive,
CCC[CH2][Sn]([Cl])([CH2]CCC)[CH2]CCC,,0.148 µM (active)
CN(C)c1ccccc1,inactive,
COC(=O)c1ccccc1N,inactive,
CN(C)c1ccc(C(=O)c2ccc(N(C)C)cc2)cc1,,14.4 µM (active)
Cc1cc(N=Nc2ccccc2C)ccc1N,,20 µM (active)
C[N+](C)(C)CC1CO1 (centres undefined),inactive,
O=Cc1ccco1,inactive,
CCC(C)c1ccc(O)cc1 (centres undefined),inactive,
[O-][Cl+]O,inactive,
O=C(O)C1C2CCC(O2)C1C(=O)O (centres undefined),inactive,

# Read-out: CD38, CD38 (gene 952)
# Experiment: BSK_SAg_CD38: BioMAP Diversity Plus: SAg Assay for CD38 Biomarker Activity (AID 2283087)
# Conditions: primary human HUVEC with PBMC; actives raise or lower the signal
# Method in brief: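 CD38 quantified by ELISA (fluorescence) in a superantigen-activated endothelial cell–PBMC co-culture at 24 h post-dose. Activity fitted in both directions relative to DMSO; parallel SRB and Alamar Blue cytotoxicity read-outs.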
Compound,outcome,AC50
OCCOCCO,inactive,
COP(=S)(OC)SCN1C(=O)c2ccccc2C1=O,inactive,
C=CCc1ccc2c(c1)OCO2,inactive,
C1=Cc2cccc3cccc1c23,inactive,
Oc1ccccc1Cl,inactive,
[As]#[In],inactive,
c1ccc2c(c1)-c1cccc3cccc-2c13,inactive,
O=[N+]([O-])c1ccc(Oc2ccc(Cl)cc2Cl)cc1,,29.8 µM (active)
CCC[CH2][Sn]([Cl])([CH2]CCC)[CH2]CCC,,0.248 µM (active)
COC(=O)c1ccccc1N,inactive,
C[N+](C)(C)CC1CO1 (centres undefined),inactive,

# Read-out: CD40, CD40 (gene 958)
# Experiment: BSK_SAg_CD40: BioMAP Diversity Plus: SAg Assay for CD40 Biomarker Activity (AID 2283088)
# Conditions: primary human HUVEC with PBMC; actives raise or lower the signal
# Method in brief: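 Human umbilical vein endothelial cells co-cultured with PBMC; CD40 levels measured by ELISA with fluorescence read-out 24 h after chemical dosing. Gain or loss of signal fitted bidirectionally against DMSO baseline.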
Compound,outcome,AC50
N#CC(Br)Br,inactive,
OCCOCCO,inactive,
O=C(N[C@H](c1ccccc1)[C@@H]1CN2CCC1CC2)c1c(Cl)ccc(C(F)(F)F)c1Cl,inactive,
COP(=S)(OC)SCN1C(=O)c2ccccc2C1=O,inactive,
C=CCc1ccc2c(c1)OCO2,inactive,
O=C(Nc1ccccc1)c1ccccc1I,inactive,
c1ccc(N=Nc2ccccc2)cc1,inactive,
C1=Cc2cccc3cccc1c23,inactive,
CS(=O)(=O)NC(=O)c1cc(Oc2ccc(C(F)(F)F)cc2Cl)ccc1[N+](=O)[O-],inactive,
Oc1ccccc1Cl,inactive,
CO[C@@H]1[C@H](OC(=O)NC(=O)CCl)CC[C@]2(CO2)[C@H]1[C@@]1(C)O[C@@H]1CC=C(C)C,,7.52 µM (active)
[As]#[In],inactive,
Nc1ccc(N=Nc2ccccc2)cc1,inactive,
c1ccc2c(c1)-c1cccc3cccc-2c13,,31.2 µM (active)
CC(C)(OOC(C)(C)c1ccccc1)c1ccccc1,,31 µM (active)
ClC1=C(Cl)[C@]2(Cl)[C@H]3[C@H]([C@@H]4C=C[C@H]3C4)[C@@]1(Cl)C2(Cl)Cl,,27.9 µM (active)
O=[N+]([O-])c1ccc(Oc2ccc(Cl)cc2Cl)cc1,,20 µM (active)
CCC[CH2][Sn]([Cl])([CH2]CCC)[CH2]CCC,,0.148 µM (active)
CN(C)c1ccccc1,inactive,
COC(=O)c1ccccc1N,inactive,
CN(C)c1ccc(C(=O)c2ccc(N(C)C)cc2)cc1,inactive,
Cc1cc(N=Nc2ccccc2C)ccc1N,,30.7 µM (active)
C[N+](C)(C)CC1CO1 (centres undefined),inactive,
O=Cc1ccco1,inactive,
CCC(C)c1ccc(O)cc1 (centres undefined),inactive,
[O-][Cl+]O,inactive,
O=C(O)C1C2CCC(O2)C1C(=O)O (centres undefined),inactive,
